Screens: PubChem, National Center for Advancing Translational Sciences (NCATS)
PTHR1 agonist = agonists of human PTHR1 parathyroid hormone receptor. Q03431. HEK293 GP2 PTHR1 cells, GloSensor cAMP luminescence, 1 h. Potency, µM (doses to about 115 µM), hits mostly activators. actives 0.075% (n = 410,000). AID 743266; note: nearly all actives have a fitted effect of over 55% in size
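HEK-293-derived GP2 cells expressing PTHR1 and a GloSensor cAMP reporter, 3,000/well, plated overnight, given luciferin plus IBMX (each 0.5 mM as added) for 1 h at 37 °C, then compound for 1 h at 37 °C. Luminescence was read after 15 min at room temperature.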
B2AR arrestin = recruits beta-arrestin to the human beta2-adrenergic receptor; P07550; beta-arrestin recruitment to beta2AR, cell-based reporter; Potency, µM (titrated, usually from 46.1 µM), hits mostly activators; actives 0.02% (n = 330,000); AID 492947; note: nearly all actives have a fitted effect of over 65% in size
Target sequence (P07550 whole entry, looked up): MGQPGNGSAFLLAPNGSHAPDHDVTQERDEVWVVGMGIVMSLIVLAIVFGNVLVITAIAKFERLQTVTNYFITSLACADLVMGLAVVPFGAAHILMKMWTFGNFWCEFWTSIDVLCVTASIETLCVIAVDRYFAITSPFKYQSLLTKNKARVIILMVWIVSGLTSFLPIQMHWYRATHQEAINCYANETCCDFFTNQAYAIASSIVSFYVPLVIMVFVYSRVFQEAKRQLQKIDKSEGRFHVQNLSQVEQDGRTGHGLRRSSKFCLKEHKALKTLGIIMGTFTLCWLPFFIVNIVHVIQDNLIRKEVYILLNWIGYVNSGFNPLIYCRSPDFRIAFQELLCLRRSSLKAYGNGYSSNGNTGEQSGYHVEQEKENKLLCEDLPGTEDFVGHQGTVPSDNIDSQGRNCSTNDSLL
RGS4 inhibitor = inhibitors of human regulator of G protein signaling 4. Potency, µM (doses to about 114 µM), usual class: inhibitors. actives 0.039% (n = 390,000). Transcreener GDP fluorescence polarization, RGS4-accelerated GTP hydrolysis; note: nearly all actives have a fitted effect of over 75% in size
Target sequence (P49798 whole entry, looked up): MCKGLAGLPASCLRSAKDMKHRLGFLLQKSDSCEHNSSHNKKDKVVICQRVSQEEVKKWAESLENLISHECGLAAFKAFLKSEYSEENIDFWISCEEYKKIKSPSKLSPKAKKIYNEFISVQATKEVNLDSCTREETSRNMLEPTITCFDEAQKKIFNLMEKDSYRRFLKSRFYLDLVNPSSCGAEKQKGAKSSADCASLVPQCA
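MLSMR compounds (23 nl, pin-transferred) preincubated 10 min at room temperature with a 500nM (2x) first reagent, then RGS4 at 900nM (2x) plus Transcreener GDP mix added; fluorescence polarization (620/688 nm) read before and after 90 min at 30 °C.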
DRD3 antagonist = D3 dopamine receptor (human) antagonism | max response, negative = inhibition, % | D3R cells, DiscoveRx beta-arrestin luminescence, antagonist mode; stronger effect = lower value | actives 2.5% (n = 360,000) | P35462; in the data active = max response below about -50%; inconclusive = no clear call, values can overlap the other calls
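Cells plated overnight at 1500 cells/well, then exposed to library compounds with dopamine controls for 90 minutes at 37 degrees C. DiscoveRx reagent added for 30–60 minutes at room temperature; luminescence read, quantitative HTS format.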
DRD3 agonist = D3 dopamine receptor (human) agonism; AID 652048; actives 0.58% (n = 410,000); P35462; max activation, %; D3R DiscoveRx beta-arrestin cells, luminescence, 90 min; in the data active = max activation above about 30%
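Agonist mode: compounds and dopamine controls were applied to plated cells for 90 min at 37 degrees C after an overnight attachment at 1500 cells/well. Luminescent read-out followed 30 - 60 minutes at room temperature with DiscoveRx detection reagent.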
BRCA1 expr up = activators of BRCA1 expression; Potency, µM (highest dose often 46.1 µM), most hits filed as activators; AID 624202; actives 1.1% (n = 380,000); MCF7-BRCA1-FFLuc reporter, luminescence, 48 h; response scale: scaled: vehicle 0%, 10 µM genistein 100%; note: nearly all actives have a fitted effect of over 80% in size
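Cells: MCF7-BRCA1-FFLuc, 2000/well. Exposure: 48 h, 37 °C, 5% CO2. Read: luminescence, 15 min post-substrate. Controls: genistein 10 microM (maximal activation), DMSO (neutral).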
Of the large screens only hits and unclear results are named; the others gave an inactive call; ! = not confirmed by another sample. Hits are enriched below; roughly 3.7% of the tested compounds scored in any of these assays. Unless noted, calls come from the whole dose curve; as a rule, active = well fitted curve in the direction sought with a large enough effect; inconclusive = small, poorly fitted or top-dose-only effect, or another doubt; inactive = no such curve, though single readings can be large; an effect the other way counts as inactive or inconclusive.

Cc1ccc2c(c1)cc1c(=O)[nH]ncn12	BRCA1 expr up 11.2µM
C[C@H]1CN([C@@H](C)CO)C(=O)CCCn2nncc2CO[C@@H]1CN(C)C(=O)Cc1ccccc1	none (no result: B2AR arrestin, RGS4 inhibitor)
COC(=O)c1ccccc1NC1=C/C(=N\S(=O)(=O)c2cccs2)c2ccccc2C1=O	RGS4 inhibitor inconclusive, DRD3 antagonist -93
COC(=O)c1ccccc1NC(=O)CN1CCN(C23CC4CC(CC(C4)C2)C3)CC1	DRD3 antagonist -76
COc1ccc(C(CNC(=O)c2ccc(S(=O)(=O)N3CC(C)CC(C)C3)cc2)N(C)C)cc1 (stereo not drawn)	DRD3 antagonist -63
O=C(/C=C/[C@H]1O[C@@H](n2ccc(=O)[nH]c2=O)[C@H](O)[C@@H]1O)N1CCN(Cc2ccc(F)cc2)CC1	none (no result: B2AR arrestin, RGS4 inhibitor)
CCCCN(C)CCn1c(=S)[nH]c2ccc(N3CCOCC3)cc2c1=O	DRD3 antagonist -66
CCCCC(c1nnnn1CCOC)N1CCN(CC)CC1 (stereo not drawn)	DRD3 antagonist -68.0
CCNc1ccc(Br)cc(C(=O)/C=C/c2ccc(Cl)cc2Cl)c1=O	RGS4 inhibitor inconclusive, DRD3 antagonist -78
Cc1ccc(C)c(C(=O)CCC(=O)O)c1	none
C1=CCC(CN2CCN(C3CCCCCC3)CC2)CC1 (stereo not drawn)	DRD3 antagonist inconclusive
Cc1ccc(-c2csc(NC(=O)c3ccc(Br)cc3)c2C(=O)O)cc1	BRCA1 expr up 2µM
COc1ccc(/C=C/C(=O)Nc2cccc(C(C)=O)c2)cc1	BRCA1 expr up 4.5µM
COc1ccccc1CNC(=O)C1CCN(S(=O)(=O)c2cn(C)cn2)CC1	none (no result: B2AR arrestin, DRD3 antagonist, BRCA1 expr up)
CC(=O)N(c1ccc(Cl)cc1)c1cn(C(C)=O)c2ccccc12	none
CCOC(=O)c1c(S(=O)(=O)NCC(=O)Nc2ccc(C)c(Cl)c2)c(C)n(C)c1C	none (no result: B2AR arrestin, DRD3 antagonist, BRCA1 expr up)
CC12CCC(C(=O)N(CSC(=S)N/N=C\c3ccccc3Cl)C1=O)C2(C)C (stereo not drawn)	none
Cc1ccc2[nH]c(SCC(=O)N3CCOCC3)nc2c1C	BRCA1 expr up 8.9µM
COC/C=C/C1=CC2=CC(=O)C(C)(OC(=O)c3cnc4ccccc4n3)C(=O)C2=CN1Cc1ccccc1 (stereo not drawn)	DRD3 antagonist -64.7
O=C(CSc1ccccc1)Nc1ccc(N2CCN(c3ccccc3)CC2)c(F)c1	none
Cn1c(CCNC(=O)c2ccccc2)nc2ccccc21	none
O=C(Cn1cncn1)c1ccccc1	none
O=C(Nc1ccnn1C1CCN(Cc2ccc(CO)o2)CC1)c1ccccc1	none
O=C1C(Cc2ccccc2)Nc2ncnc(N3CCc4ccccc4C3)c2N1Cc1ccc(Br)cc1 (stereo not drawn)	none (no result: PTHR1 agonist, RGS4 inhibitor, DRD3 antagonist, DRD3 agonist, BRCA1 expr up)
Cc1cc(Nc2ccc(C(=O)O)c(O)c2)n2ncnc2n1	none (no result: B2AR arrestin, DRD3 antagonist, BRCA1 expr up)
CCC(C(=O)NC(C)(C)C)n1c(-c2ccc(C)cc2)nc2ccccc21 (stereo not drawn)	DRD3 agonist 53 (no result: B2AR arrestin, RGS4 inhibitor, BRCA1 expr up)
c1ccc(CSc2nnc(NC3CCCCC3)s2)cc1	BRCA1 expr up 3.5µM (no result: B2AR arrestin, RGS4 inhibitor)
O=C(COC(=O)/C=C/c1ccc(C(F)(F)F)cc1)NC1CCCC1	none
CC(C)(C)c1ccc(C(=O)NC(Cc2ccccc2)C(=O)O)cc1 (stereo not drawn)	none (no result: PTHR1 agonist, RGS4 inhibitor, DRD3 antagonist, DRD3 agonist, BRCA1 expr up)
CC(=O)n1cc(N(C(=O)CCl)c2ccc(C)cc2)c2ccccc21	DRD3 antagonist -67.0
O=C(/C=C/NNC(=O)c1ccccc1)c1ccc(Br)cc1	DRD3 antagonist -77
O=C(Cn1ncc2c3ccccc3n(Cc3ccccc3F)c2c1=O)NCc1ccccc1Cl	none (no result: B2AR arrestin, DRD3 antagonist, BRCA1 expr up)
FC(F)(F)c1cc(-c2cccs2)nc(-n2cc(Br)cn2)n1	none
Cc1cccc(C)c1NC(=O)COC(=O)c1c2c(nc3ccccc13)/C(=C\c1ccc3c(c1)OCO3)CCC2	DRD3 antagonist -58
O=C(O)CCCNC(=O)/C=C/c1ccco1	none
CC(=O)N1N=C(c2ccc(C)cc2)OC1c1ccc(Br)cc1 (stereo not drawn)	BRCA1 expr up 12.6µM
O=c1c2ccccc2[nH]c(=S)n1CCCN1CCC(Cc2ccccc2)CC1	DRD3 antagonist -90.1
CC1CCN(CC(=O)N2c3ccccc3CCc3ccccc32)CC1	PTHR1 agonist inconclusive, DRD3 antagonist -64.0
Cn1cc(S(=O)(=O)c2ccccc2)c(=O)c2cc(F)c(N3CCN(c4ccc(F)cc4)CC3)cc21	PTHR1 agonist 61µM (no result: B2AR arrestin, DRD3 antagonist, BRCA1 expr up)
COc1ccc(NS(=O)(=O)c2ccc(N3CC(O)=C(c4ccccc4)C3=N)cc2)cc1	PTHR1 agonist inconclusive
Cc1ccc(C(C[N+](=O)[O-])Sc2ccc(N)cc2)cc1 (stereo not drawn)	B2AR arrestin inconclusive, RGS4 inhibitor inconclusive
O=C(CSc1nc2[nH]ncc2c(=O)[nH]1)NCc1ccc(F)cc1	DRD3 antagonist -50
COc1cccc(-n2ccnc2SCC(=O)Nc2nc3ccc(C)cc3s2)c1	none (no result: B2AR arrestin, DRD3 antagonist)
O=C(NCCC1=CCCCC1)C1CCC(CNc2nc(=S)[nH]c3ccccc23)CC1 (stereo not drawn)	DRD3 antagonist -83
COc1ccccc1CNC(=O)C(C)NS(=O)(=O)c1ccc(Br)cc1 (stereo not drawn)	DRD3 antagonist -68
O=C(CN1C(=O)/C(=C/c2ccccc2)SC1=S)N1CCN(CCc2ccccn2)CC1	none
O=C(NCc1cccs1)c1cc(-c2ccccc2)on1	BRCA1 expr up 5µM
Cc1cc(C(=O)Nc2ccc3[nH]ccc3c2)no1	BRCA1 expr up 6.31µM
COc1ccccc1N1CCN(CCC(=O)Nc2cccc(Cl)c2)CC1	DRD3 antagonist -124
CCN(CC)C(=O)Nc1ccc(C(=O)OC)cc1	PTHR1 agonist inconclusive, DRD3 antagonist -69
COc1ccc(Cn2c(=O)[nH]c3cc(C(=O)NCCC(C)C)ccc3c2=O)cc1	none (no result: B2AR arrestin, DRD3 antagonist)
COc1ccc(C(=O)CCN2CCCCCC2)cc1	RGS4 inhibitor inconclusive, DRD3 antagonist -54
NC(=O)C[n+]1cccc(CNC(=O)c2ccc(OC(F)F)cc2)c1	none
COC(=O)[C@H](CCSC)NC(=O)Cn1ccc(N)nc1=O	DRD3 antagonist -51
CCNS(=O)(=O)c1ccc(CCC(=O)N2CCc3ccccc3C2)cc1	DRD3 antagonist -72
CCN1CCCC1CNC(=O)c1cc(N)ccc1OC (stereo not drawn)	DRD3 antagonist -52 (no result: B2AR arrestin)
CC(NC(=O)CCNC(=O)c1ccccc1Cl)c1ccc(-n2ccnc2)cc1 (stereo not drawn)	DRD3 antagonist -59
O=C(CC[C@H]1O[C@@H](n2ccc(=O)[nH]c2=O)[C@H](O)[C@@H]1O)NCc1cccc2ccccc12	none (no result: B2AR arrestin, RGS4 inhibitor)
CCCOc1ccc(C(=O)N2CCCC2C(=O)O)cc1 (stereo not drawn)	DRD3 antagonist -61
O=C(Nc1nccs1)c1ccc(-c2ccccc2Cl)o1	none
CCc1nc2ccc(C(=O)N(CC)CCN(C)C)cn2c1N(C)Cc1cccs1	none (no result: B2AR arrestin, RGS4 inhibitor)
CC(NC(=O)NC(=O)c1cccc(Cl)c1)c1ccccc1 (stereo not drawn)	DRD3 antagonist inconclusive
CN(C)/C=C/C(=O)c1ccc(Oc2ncccn2)cc1	B2AR arrestin inconclusive
OC(COc1c(Cl)cc(Cl)cc1Cl)CN1CCCCC1 (stereo not drawn)	DRD3 antagonist -63.0
